Results reported in PubChem BioAssay AID1445 (SRMLSC, 2008).
Among all 220,000 compounds or so, about 910 (0.41%) were called active. What follows is part of a selection rich in actives, with near analogues and random picks from the rest. Entries with a potency or affinity are not part of this list. Unmarked numbers belong to inactive results.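 Rule for the calls: active = primary inhibition above the hit cutoff, then over 50% inhibition at one or more dose response concentrations (cut at about 23% in these data, passing the limit was not always enough); inconclusive = conflicting primary data, or primary hits not chosen for dose response; inactive = low primary inhibition, or under 50% at every dose.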

Each compound was assayed against Aminopeptidase N (Plasmodium falciparum (isolate 3D7)) (UniProt O96935) (assay: malaria alanyl aminopeptidase activity blockers – biochemical, fluorogenic H-Leu-NHMec substrate, 1536-well (AID 1445;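 note: plate controls were DMSO full reaction for no effect and no enzyme background for full effect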)). Details: recombinant M1AAP, H-Leu-NHMec fluorogenic kinetic assay; at 30 µM, active compounds read high unless noted.
Chain of Aminopeptidase N (Plasmodium falciparum (isolate 3D7)) (O96935 whole entry, looked up): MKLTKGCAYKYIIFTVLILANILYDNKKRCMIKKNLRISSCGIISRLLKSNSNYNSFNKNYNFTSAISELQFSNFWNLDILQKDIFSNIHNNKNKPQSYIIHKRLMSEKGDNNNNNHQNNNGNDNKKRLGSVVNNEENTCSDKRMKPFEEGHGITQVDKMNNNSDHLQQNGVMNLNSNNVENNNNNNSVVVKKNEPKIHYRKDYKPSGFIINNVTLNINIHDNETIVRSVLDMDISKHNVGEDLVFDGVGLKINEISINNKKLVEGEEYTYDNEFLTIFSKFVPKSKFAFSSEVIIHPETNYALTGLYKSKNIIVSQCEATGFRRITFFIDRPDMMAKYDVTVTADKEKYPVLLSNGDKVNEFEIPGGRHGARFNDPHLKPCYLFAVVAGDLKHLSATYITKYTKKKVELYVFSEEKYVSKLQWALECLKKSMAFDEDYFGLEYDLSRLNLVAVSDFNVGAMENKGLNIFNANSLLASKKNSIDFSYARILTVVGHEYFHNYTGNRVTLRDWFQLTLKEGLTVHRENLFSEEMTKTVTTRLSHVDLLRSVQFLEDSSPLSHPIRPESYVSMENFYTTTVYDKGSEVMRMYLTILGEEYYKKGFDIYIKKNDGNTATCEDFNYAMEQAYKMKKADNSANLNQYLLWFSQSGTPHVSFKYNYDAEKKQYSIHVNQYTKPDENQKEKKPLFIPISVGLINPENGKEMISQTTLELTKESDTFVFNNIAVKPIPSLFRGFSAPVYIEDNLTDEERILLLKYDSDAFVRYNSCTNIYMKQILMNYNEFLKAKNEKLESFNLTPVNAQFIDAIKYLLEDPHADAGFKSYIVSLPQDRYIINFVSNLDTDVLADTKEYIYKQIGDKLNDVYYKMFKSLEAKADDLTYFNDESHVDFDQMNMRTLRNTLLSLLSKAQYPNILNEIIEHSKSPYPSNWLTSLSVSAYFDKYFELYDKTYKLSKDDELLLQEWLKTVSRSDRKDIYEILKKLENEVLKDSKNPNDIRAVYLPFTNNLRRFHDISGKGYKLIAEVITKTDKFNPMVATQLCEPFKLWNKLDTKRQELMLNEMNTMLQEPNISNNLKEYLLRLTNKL

SMILES | inhibition
COc1cccc(N2CC(C)Cn3c2nc2c3c(=O)n(CCN3CCOCC3)c(=O)n2C)c1 (stereo unspecified) | 2.83%
CCCn1nc(C(=O)NCc2ccc3c(c2)OCO3)c2ccccc2c1=O | 9.46%
O=C(NCc1cccs1)C1CCCN(S(=O)(=O)c2cccc3cccnc23)C1 (stereo unspecified) | 21.9%
CN(C)c1ccc(/C=N/NC(=O)c2cccc(N3CCCC3=O)c2)cc1 | 4.11%
CN(C(=O)COC(=O)/C=C/c1cn(-c2ccccc2)nc1-c1ccc2c(c1)OCCO2)C1CCS(=O)(=O)C1 (stereo unspecified) | 9.43%
COC(=O)[C@@H](NC(=O)NC(C)CCc1ccccc1)C(C)C (stereo partly specified) | 23.4% (active)
CC(=O)N=c1sc2cc(C)ccc2n1C | 3.39%
CCCc1[nH]nc2c1C1(CCN(C(=O)OCc3ccccc3)CC1)C(C#N)=C(N)O2 | 3.73%
CC(=O)N1CCc2cc(S(=O)(=O)CCC(=O)Nc3ccc4c(c3)OCCO4)ccc21 | 7.36%
COc1cc(C2c3c(-c4ccccc4)n[nH]c3C(=O)N2c2ccc(C(=O)O)cc2)ccc1O (stereo unspecified) | 14.8%
Cn1cnc2c(N/N=C/c3cccs3)ncnc21 | 7.29%
O=C(O)CN1C(=O)/C(=C\c2cn(CC(=O)N3CCOCC3)c3ccccc23)SC1=S | 21.1%
O=C(Nc1ccc(OCC(F)(F)C(F)F)cc1)c1ccncc1 | 3.56%
CN(CCc1ccccn1)C(=O)Nc1ccc(C(C)(C)C)cc1 | 2.28%
CC(C(=O)Nc1ccc(N2CCOCC2)cc1)N1C(=O)c2ccccc2C1=O (stereo unspecified) | 4.39%
CCOc1cc(/C=N/N=C2/NC(=O)C(CC(=O)O)S2)ccc1OCc1ccc(Cl)cc1 (stereo unspecified) | 9.38%
COc1ccc(/C=C2/S/C(=N/S(=O)(=O)Cc3ccccc3)NC2=O)cc1OC | 12.7%
N#C/C(=N\Nc1ccccc1Cl)C(=O)c1ccccc1 | 12.7%
CCOc1ccccc1N(CC(=O)NCCOC)C(=O)CCC(=O)Nc1ccccn1 | -5.17%
CN(C)S(=O)(=O)c1ccc(C(=O)N2CCN=C2SCc2cccnc2)cc1 | -3.94%
Clc1ccc(/C=N/Nc2nnc(Cl)c3ccccc23)cc1 | 14.4%
O=C(N/N=C/c1ccco1)c1ccn[nH]1 | 7.66%
O=C(CCN1CCN(C(=O)c2ccco2)CC1)Nc1ccc(F)cc1 | 1.29%
CSc1nnc(C)c(=O)n1COC(=O)COc1ccccc1 | 0.02%
O=C(COc1ncnc2c(Cl)cc(Cl)cc12)N1CCN(S(=O)(=O)c2ccccc2)CC1 | 5.95%
O=c1c(-c2c(O)cc(O)c3c(=O)cc(-c4ccc(O)cc4)oc23)c(-c2ccc(O)cc2)oc2cc(O)cc(O)c12 | 12%

SMILES | inhibition
O=C(O)c1ccccc1C(=O)NNc1cccc(Cl)n1 | 0.28%
CSc1ccccc1NC(=O)CN(C)CC(=O)NCc1ccccc1 | -1.28%
COc1ccc(-c2nnc(SCC(=O)Nc3ccccc3)n2C)cc1 | 0.31%
CC1Cc2cc(/C(O)=C3\C(=O)C(=O)N(CCN(C)C)C3c3ccccc3F)ccc2O1 (stereo unspecified) | -2.37%
COC(=O)[C@H](C)NC(=O)NC(C)CCc1ccccc1 (stereo partly specified) | 13.4%
CCc1cccc(C)c1NC(=O)COC(=O)c1ccc2c(c1)S(=O)(=O)c1ccccc1C2=O | 1.58%
CC(=O)c1cccc(NC(=O)c2cc(-n3cnnc3)ccc2Cl)c1 | 6.6%
COc1ccccc1NC(=O)Cc1noc(CSc2nnc(C)n2C)n1 | -2.44%
CN1CCc2c(sc(NC(=O)c3ccc(S(=O)(=O)N4CCc5ccccc54)cc3)c2C(N)=O)C1 | 5.03%
O=c1c2ccccc2nc(SCc2cn3ccsc3n2)n1-c1ccc(F)cc1 | -8.24%
Cc1csc(SCC(=O)NC2CCCCC2)n1 | -5.21%
O=C(CCCCn1c(=O)[nH]c2ccsc2c1=O)NCC1CCCO1 (stereo unspecified) | -2.47%
CN1CCc2c(sc3c2C(=O)NC(c2cccs2)N3)C1 (stereo unspecified) | 11.5%
CCc1nn(CCCC(=O)N2CCc3ccccc3C2)c(=O)c2cc3occc3n12 | 23.8% (active)
COc1ccc(C(=O)/C=C/Nc2cccc(O)c2)cc1 | -6.48%
CCC(C)NC(=O)CSc1nc2ccsc2c(=O)n1NC(=O)c1ccccc1 (stereo unspecified) | 15.2%
CCc1nnc(NS(=O)(=O)c2ccc(NC(=S)NC(=O)/C=C/c3ccc(C(C)C)cc3)cc2)s1 | 19.8%
O=C1Nc2ccccc2N(O)N1c1ccc(S(=O)(=O)Nc2ccccn2)cc1 | 5.82%
COc1cccc(N2C(=O)CC(N3CCN(CCN=CC4=C(O)CC(C)(C)CC4=O)CC3)C2=O)c1 (stereo unspecified) | 5.88%
O=C(CNC(=O)c1ccc(F)cc1)N/N=C/c1cc(Br)ccc1OCc1ccccc1 | 0.24%
CCOC(=O)c1c(-c2ccccc2)csc1N1C(=O)Nc2ccccc2N1O | 17%
O=C(CSc1ncn[nH]1)Nc1ccccc1-c1ccccc1 | -4.4%
O=C(Nc1ccc(-n2nncc2-c2ccco2)cc1)c1cccc(F)c1 | 1.93%
COc1ccc(C2=NN(c3ccccc3)C(=O)/C2=C\c2ccc(O)c(OC)c2)cc1 | 8.38%
Cc1[nH]c2ccccc2c1/C=N/Nc1cccc(C(=O)O)c1 | 11.9%
CCCc1ccc(-c2ccc(F)c(N)c2)nc1 | 6.24%

SMILES | inhibition
COc1ccc(-c2csc(/C(C#N)=C\c3ccc(O)c([N+](=O)[O-])c3)n2)cc1OC | 3.12%
COCc1cc(C)nc(OCC(=O)N/N=C\c2cc(C)n(-c3cccc(C(F)(F)F)c3)c2C)c1C#N | 6.82%
Cn1cnnc1SCC(=O)Nc1ccc2nc(SCc3ccccc3F)sc2c1 | -0.14%
CC1(c2ccc(OC(F)F)cc2)NC(=O)N(CC(=O)Nc2ccc3c(c2)OCO3)C1=O (stereo unspecified) | 22.2%
O=C(COc1ccc(Br)cc1)N1CCOCC1 | -2.69%
COCCNc1oc(-c2ccc(C)cc2)nc1C#N | 19.1%
N#Cc1nc(Cc2cccc3ccccc23)oc1NCCCN1CCOCC1 | 6.12%
O=C(COc1ccccc1)Nc1ccc([N+](=O)[O-])cc1 | 3.2%
CCn1c2ccccc2c2nnc(SCC(=O)Nc3cc(C)on3)nc21 | 1.82%
CCCCN(C)c1c(N2CCC(C(=O)OCC)CC2)c(=O)c1=O | 12.2%
COc1cccc(C2=NN(C(=O)CCCC(=O)O)C(c3cccs3)C2)c1 (stereo unspecified) | 2.4%
Cc1ccc(CSc2nc3sc(C)c(C)c3c(=O)n2Cc2ccco2)cc1 | 9.77%
CCN(CC)CCOC(=O)c1ccc(N/C=C(/C#N)c2nc(-c3ccc(OC)cc3)cs2)cc1 | 4.36%
CC(c1ccccc1)N1C(=O)/C(=C/c2ccncc2)SC1=S (stereo unspecified) | -2.44%
CCN(CC)CCC(=O)Nc1cccc2c1C(=O)c1ccccc1C2=O | 7.62%
CSc1nnc(-c2ccccc2N=Cc2c(C)[nH]n(-c3ccccc3)c2=O)c(=O)[nH]1 | 11.9%
CCN1C(=O)[C@H]2[C@H]3[C@H](O)[C@H](O)C/C(=N\O[C@H](C)c4cn([C@H](CO)Cc5ccccc5)nn4)[C@@H]3CC[C@H]2C1=O | -7.3%
O=c1c(=Nc2ccccc2O)c(=O)c2ccccc12 | -8.18%
CCOC(=O)C1=C(O)/C(=C/c2ccc(-c3ccccc3C(=O)O)o2)SC1=Nc1ccc(OC)cc1 | 26.2% (active)
CCCCN(CC)Cc1c(O)ccc2c(-c3ccccc3)cc(=O)oc12 | 4.82%
Cc1nc2ccc(Cl)cc2c(-c2ccccc2F)c1CC(=O)O | 16.3%
CC1CCN(Cc2c(O)ccc3c(=O)c(-c4nc5ccccc5s4)c(N)oc23)CC1 | 2.55%
Cc1cc2cc(CCNC(=O)c3ccc(S(=O)(=O)N4CCOCC4)cc3)c(=O)[nH]c2cc1C | 0.05%
COn1c(SCc2cccnc2)nc2ccccc2c1=O | -0.13%
COc1cc(/C=C2\SC(c3ccc(C)cc3)=NC2=O)cc(OC)c1O | 19.7%
CCn1c(C)nc2cc(C(=O)NNC(=S)Nc3ccc(Cl)cc3)ccc21 | -13.2%

SMILES | inhibition
Nc1ncc(Br)cc1S(=O)(=O)NCCC(=O)Nc1cccc(Cl)c1 | 0.42%
CCCn1c2c(c(O)c(C(=O)Nc3ncccc3C)c1=O)CCCC2 | 5.08%
Cc1ccc2c(c1)sc1ncc(NC(=O)c3ccc(F)cc3)c(=O)n12 | -0.5%
CCN(CC)CCCN1C(=O)c2oc3ccccc3c(=O)c2C1c1cccs1 (stereo unspecified) | 23.3% (active)
Cc1cccc(NC(=O)CC2SC(=O)N(c3ccccc3)C2=O)c1 (stereo unspecified) | 0.32%
Cc1ccc(-c2cc3ncc(C#N)c(N)n3n2)cc1 | 6.77%
COc1ccccc1NS(=O)(=O)c1ccc(O)c(C(=O)OCC(=O)Nc2ccccc2F)c1 | -2.66%
O=c1c(-c2nc3ccccc3s2)cccn1Cc1ccccc1 | 25.6% (active)
CCCN(CCC)c1ncnc2c1cnn2-c1ccc(OC)cc1 | 2.75%
COc1ccc(C(=O)N2CCCC(CCC(=O)NCc3ccc(F)c(F)c3)C2)cc1F (stereo unspecified) | 3.11%
O=C(OCn1nnc2ccccc2c1=O)c1cc(-c2ccccc2Cl)nc2ccccc12 | 12.3%
Cc1cccc(-c2nc3ccccc3c(=O)n2NC(=O)c2cccnc2Cl)c1 | 8.24%
CC(=O)Nc1ccc(S(=O)(=O)NCC(=O)OCC(=O)NC(=O)c2cccn2C)cc1 | 3.48%
CSc1cccc(NC(=S)N2CCC(N(C)C3CCCCCC3)CC2)c1 | 5.52%
COCCCNc1nc2ccccc2[nH]c1=O | 7.88%
CCC1=NN2C(=N)/C(=C\c3ccc(SCc4ccco4)o3)C(=O)N=C2S1 | 7.98%
O=C1c2oc3ccc(F)cc3c(=O)c2C(c2cccc(O)c2)N1CCCN1CCOCC1 (stereo unspecified) | -3%
CCN(CC)CCCNc1oc(-c2cccc(Cl)c2)nc1C#N | 12.2%
S=C(Nc1ccc(Br)cc1)N1CCn2cccc2C1c1cccnc1 (stereo unspecified) | 10.1%
O=S(=O)(Nc1cc(Sc2ncn[nH]2)c(O)c2ccccc12)c1ccccc1 | 13.5%
COc1ccc(Cl)cc1NC(=O)CNc1ccccc1CN(C)C1CCCCC1 | 10.4%
COc1cc(CNc2ccc(O)cc2)cc(Br)c1OCc1ccccc1F | 7.46%
CC(C)NC(=O)c1sc2nc3c(c(-c4cccs4)c2c1N)CN(C)CC3 | 5.01%
